The structures appear in SMILES notation. Results filed as inconclusive are left out. Active and inactive are the calls of the source. Calls come from the whole dose curve; as a rule, active = well fitted cell-killing curve with a large enough effect; inconclusive = small, poorly fitted or top-dose-only effect, or effect the other way; inactive = no such curve, though single readings can be large or run the other way.

Drawing on PubChem BioAssay (NCATS), this text covers Potency for 17 molecules.

A short description of assay [1]: Quantitative High-Throughput drug screen in 47 multiple myeloma cell lines against the NCATS MIPE library collection: U266_ATCC cell viability assay (AID 1919864). Note: nearly all actives have a fitted effect of over 35% in size. In outline:
(§1)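 Myeloma cells (500/well) treated with MIPE 4.0 compounds for 48 h at 37 °C, 5% CO2. Viability read as ATP via CellTiter-Glo luminescence after 5 min at RT; DMSO-only wells = 100%, media-only = 0% viability.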

Assay [2] in a line: Quantitative High-Throughput drug screen in 47 multiple myeloma cell lines against the NCATS MIPE library collection: XG6_PLB cell viability assay (AID 1919865). Note: nearly all actives have a fitted effect of over 40% in size. The method in brief:
as §1

Assay [3] in a line: Quantitative High-Throughput drug screen in 47 multiple myeloma cell lines against the NCATS MIPE library collection: XG1_PLB cell viability assay (AID 1919866). Note: nearly all actives have a fitted effect of over 35% in size. The method in brief: as §1
A short description of assay [4]: Quantitative High-Throughput drug screen in 47 multiple myeloma cell lines against the NCATS MIPE library collection: VP6_DJ cell viability assay (AID 1919867). Note: nearly all actives have a fitted effect of over 40% in size. The method in brief:
as §1

The nature of assay [5]: Quantitative High-Throughput drug screen in 47 multiple myeloma cell lines against the NCATS MIPE library collection: UTMC2_PLB cell viability assay (AID 1919868). Note: nearly all actives have a fitted effect of over 55% in size. Conditions: CellTiter-Glo ATP luminescence, 48 h; viability (% of DMSO control): at 45.8 µM (top of the series). The method in brief:
as §1

The nature of assay [6]: Quantitative High-Throughput drug screen in 47 multiple myeloma cell lines against the NCATS MIPE library collection: PE2_PLB cell viability assay (AID 1919869). Note: nearly all actives have a fitted effect of over 35% in size. In outline: as §1
Assay [7] in a line: Quantitative High-Throughput drug screen in 47 multiple myeloma cell lines against the NCATS MIPE library collection: KMS11_JCRBsus cell viability assay (AID 1919873). Note: nearly all actives have a fitted effect of over 50% in size. In outline:
as §1

Assay [8] is described as follows: Quantitative High-Throughput drug screen in 47 multiple myeloma cell lines against the NCATS MIPE library collection: PCM6_Riken cell viability assay (AID 1919870). Note: nearly all actives have a fitted effect of over 30% in size. The method in brief: as §1
A short description of assay [9]: Quantitative High-Throughput drug screen in 47 multiple myeloma cell lines against the NCATS MIPE library collection: OPM2_DSMZ cell viability assay (AID 1919872). Note: nearly all actives have a fitted effect of over 30% in size. The method in brief:
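Viability readout: CellTiter-Glo luminescence following 5 min room-temperature incubation with reagent. Prior exposure: 48 h, 37C, humidified 5% CO2, 500 cells per well.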

The nature of assay [10]: Quantitative High-Throughput drug screen in 47 multiple myeloma cell lines against the NCATS MIPE library collection: RPMI8226_ATCC cell viability assay (AID 1919871). Note: nearly all actives have a fitted effect of over 30% in size. In outline: as §1
Potency is the fitted concentration of half-maximal effect.

Regarding `CC(O)(C#Cc1ccc2c(c1)N(c1nc(N)ncc1Cl)CC2)c1nccs1` (stereo not given), the Potency was 16600 nM (active) in assay [1]; 4180 nM (active) in assay [2]; 4690 nM (active) in [3]; 5260 nM (active) in assay [4]; 4180 nM (active) in assay [5]; 8330 nM (active) in assay [6]. For the same molecule, the Potency in assay [7] was 18700 nM (active).

As for `Nc1ccc(C(=O)Nc2cccc(-c3nc(N4CCOCC4)c4oc5ncccc5c4n3)c2)cn1`, the Potency in [1] is 20900 nM (active); in [2] it was 2960 nM (active); in assay [3], 5900 nM (active); in assay [4], 4180 nM (active); in [6] it was 2090 nM (active); in assay [8], 5900 nM (active). Further, the Potency in assay [9] was 5260 nM (active); in assay [7], 6620 nM (active).

Consider `Cc1cc(Nc2ncc3c(n2)N(C)C(=O)N(c2cc(NC(=O)c4cccc(C(F)(F)F)c4)ccc2C)C3)n(C)n1`, for which the Potency in [1] was 1320 nM (active); in assay [2] it was 935 nM (active); in assay [3] it was 2350 nM (active); in [4] it was 935 nM (active); in assay [5], 418 nM (active); in assay [6] it was 743 nM (active). The Potency was 1870 nM (active) in [8] and 235 nM (active) in assay [7].

For `CCc1c(O)cc(O)c(C(=O)c2ccc(OCCN3CCOCC3)c(OC)c2)c1CC(=O)N(CCOC)CCOC`, the Potency in assay [1] was 1050 nM (active); in assay [2], 1480 nM (active); in assay [3], 1180 nM (active); in assay [4], 1180 nM (active); in assay [5], 935 nM (active); in [6], 833 nM (active). For the same molecule, the Potency is 1320 nM (active) in [8], 1050 nM (active) in [9] and 935 nM (active) in [7].

Consider `O=C(CCCCCCC(=O)Nc1cccnc1)NO`, for which the Potency is 4690 nM (active) in assay [1]; 11800 nM (active) in assay [2]; 3720 nM (active) in assay [3]; 1480 nM (active) in assay [4]; 7430 nM (active) in [6]; 7430 nM (active) in assay [8]. In addition, the Potency in [7] was 5900 nM (active).

Turning to `C[C@@]12C(=O)OC(=O)[C@@]1(C)C1CCC2O1`, the Potency in assay [1] was 1660 nM (active); in assay [2], 4180 nM (active); in assay [3], 2640 nM (active); in assay [4] it was 2350 nM (active); in assay [6] it was 2640 nM (active); in assay [8], 2350 nM (active). Moreover, the Potency in assay [10] was 2960 nM (active); in [9], 662 nM (active); in assay [7] it was 743 nM (active).

For `C#CCC(Cc1cnc2nc(N)nc(N)c2n1)c1ccc(C(=O)N[C@@H](CCC(=O)O)C(=O)O)cc1` (stereo not given in full), the Potency is 372 nM (active) in assay [1]; 41.8 nM (active) in assay [2]; 59 nM (active) in assay [3]; 118 nM (active) in assay [4]; 372 nM (active) in [5]; 418 nM (active) in assay [6]. The Potency in assay [7] was 93.5 nM (active). Besides, in assay [10], the Potency entry is “inactive”.

As for `NC1=N[C@H]2[C@H](CS[C@H]2CCCCC(=O)O)N1`, the Potency result in assay [1], in [2], in assay [3], in assay [4], in assay [5] and in assay [6] was “inactive” each time. The Potency result in assay [8], in assay [9] and in assay [7] was “inactive” in each case.

For `CCCNC(=O)[C@H]1O[C@H]1C(=O)N[C@H](C(=O)N1CCC[C@@H]1C(=O)OC)C(C)CC` (stereo not given in full), the Potency is 10500 nM (active) in assay [1]; 8330 nM (active) in assay [2]; 16600 nM (active) in [4]; 4180 nM (active) in assay [6]; 16600 nM (active) in [8]; 20900 nM (active) in assay [10]. In addition, the values for the Potency in [9] and in assay [7] were 11800 nM (active) and 23500 nM (active), respectively.

As to `O=C(NNC(=O)c1ccc(CNS(=O)(=O)c2ccc(F)c(Cl)c2)cc1)c1ccccc1`, the Potency result in assay [1], in assay [2], in [4], in [5], in [6] and in assay [8] was “inactive” throughout. In addition, the Potency entry in assay [10], in assay [9] and in [7] was “inactive” throughout.

As to `CCOc1cc2ncc(C#N)c(Nc3ccc(OCc4ccccn4)c(Cl)c3)c2cc1NC(=O)C=CCN(C)C`, the Potency in assay [1] was 13200 nM (active); in assay [2], 18.7 nM (active); in assay [3] it was 132 nM (active); in assay [4] it was 1180 nM (active); in [6], 5260 nM (active); in assay [8] it was 332 nM (active). Also, the Potency in [7] was 14800 nM (active).

With `CC(=O)OC[C@@H]1O[C@@H](n2ccc(=O)[nH]c2=O)[C@H](OC(C)=O)[C@H]1OC(C)=O`, the Potency entry in assay [1], in assay [2], in [3], in assay [5], in assay [6] and in assay [8] was “inactive” throughout. Also, the Potency entry in assay [10], in [9] and in assay [7] was “inactive” throughout.

As to `C[C@]12C=CC(=O)N[C@@H]1CC[C@H]1[C@H]3CC[C@@H](C(=O)Nc4cc(C(F)(F)F)ccc4C(F)(F)F)[C@@]3(C)CC[C@@H]12`, the Potency result in assay [1], in [5] and in assay [7] was “inactive” each time. For the same molecule, the Potency in [2] was 16600 nM (active); in [3], 13200 nM (active); in [8], 4690 nM (active); in assay [9], 10500 nM (active).

On to `NC(=O)c1cccc(-c2cccc(OC(=O)NC3CCCCC3)c2)c1`, for which the Potency entry in [1], in assay [2], in [4], in [5], in [6] and in assay [8] was “inactive” throughout. Besides, the Potency result in assay [9] and in assay [7] was “inactive” in each case.

With `CC(=O)O[C@H]1C[C@@H]2CC[C@H]3[C@H]4C[C@H]([N+]5(C)CCCCC5)[C@@H](OC(C)=O)[C@@]4(C)CC[C@@H]3[C@@]2(C)C[C@H]1[N+]1(C)CCCCC1`, the Potency in assay [1] is 23500 nM (active). The Potency result in assay [2], in assay [3], in assay [8], in [10], in assay [9] and in assay [7] was “inactive” throughout.

Regarding `Nc1ccn(C2CO[C@H](CO)O2)c(=O)n1` (stereo not given in full), the Potency entry in [1], in assay [2], in [3], in [6], in assay [8] and in assay [10] was “inactive” each time. Besides, in assay [7], the Potency result is “inactive”.

As for `COC(=O)[C@@H]1CC2=CC(=O)CC[C@]2(C)[C@@]23O[C@@H]2C[C@@]2(C)[C@H](CC[C@@]24CCC(=O)O4)[C@@H]13`, the Potency result in assay [1], in [2], in assay [3], in [6], in assay [8] and in [10] was “inactive” each time. Further, the Potency result in assay [9] and in assay [7] was “inactive” throughout.
